# Sampled rows, rich in hits. Any-hit rate of the full collection: about 2.4%.
# NTMT1 inhibitor: inhibitors of human N-terminal methyltransferase NTMT1 | Q9BV86 | NTMT1 MTase-Glo SAH luminescence, purified enzyme | Potency, µM (top dose mostly 114 µM), for inactives: top-dose activity change, negative = inhibition, most hits filed as inhibitors | 2.5% of 59,000 active;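 also: plate controls were DMSO vehicle for no effect and no enzyme for full effect; nearly all actives have a fitted effect of over 65% in size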
# Target sequence (Q9BV86 whole entry, looked up): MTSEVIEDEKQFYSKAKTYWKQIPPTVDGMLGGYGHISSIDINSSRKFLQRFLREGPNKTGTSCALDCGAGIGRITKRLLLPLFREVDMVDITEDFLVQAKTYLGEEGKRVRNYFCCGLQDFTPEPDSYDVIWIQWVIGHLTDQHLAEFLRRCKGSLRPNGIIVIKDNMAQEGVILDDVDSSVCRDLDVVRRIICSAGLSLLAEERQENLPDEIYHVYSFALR
# HTT promoter inh: HTT promoter inhibition | AID 1508623 | 0.93% of 48,000 active | Potency, µM (series often up to 57.5 µM), without a hit: at the highest dose activity change, negative = inhibition, actives largely listed as inhibitors | HEK293 HTT promoter firefly luciferase reporter, 24 h; also: nearly all actives have a fitted effect of over 50% in size
#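 Luminescence was read after Dual-Glo reagent and a 10 min room-temperature incubation. Values were normalized to vehicle (0% activity) and zero RLU (-100% activity). Reporter HEK293 cells had been exposed to compounds (up to 57.5 uM final) for 24 h.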
# HTT-AS promoter: HTT-AS promoter activation; HEK293 HTT-AS promoter firefly luciferase reporter, 24 h; response scale: percent change from vehicle, -100% = no light; Potency, µM (doses to about 57.5 µM), without a hit: top-dose activity change, positive = activation, hits mostly activators; 0.24% of 48,000 active; also: nearly all actives have a fitted effect of over 55% in size
#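 HEK293 luciferase promoter-reporter cells (2,500/well) plated 24 h, then compounds added at up to 57.5 uM final for 24 h at 37 °C. Firefly luminescence by Dual-Glo, normalized to vehicle (0%) and zero RLU (-100%).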
# The depositor's hits bear a star; ? = inconclusive; nt = no result given; ! = not active in a repeat; [ ] = dose if it differs, or a comment. Calls follow the shape of the dose curve; as a rule, active = well fitted curve in the direction sought with a large enough effect; inconclusive = small, poorly fitted or top-dose-only effect, or another doubt; inactive = no such curve, though single readings can be large; an effect the other way counts as inactive or inconclusive. Potency is read from the fitted curve at half-maximal effect.
SMILES,NTMT1 inhibitor,HTT promoter inh,HTT-AS promoter
CC1CCC2C(C)(C)C(O)CCC2(C)C12Cc1c(O)cc3c(c1O2)C(N)=NC3 (stereo not given),-6.4%[29.8 µM],nt,nt
Cc1ccc(Cn2c(=O)c3cccnc3n(CC(=O)Nc3cccc(C(F)(F)F)c3)c2=O)cc1,7.5%,?,-38.9%
Cc1ccc(CNS(=O)(=O)c2ccc3c(c2)CCN3S(C)(=O)=O)cc1,50.1µM*,-28.9%,-14.9%
O=C(OCc1ccccc1)N1CCN(C(=O)[C@H](Cc2ccc(O[S+](=O)([O-])c3cccc4cnccc34)cc2)N[S+](=O)([O-])c2cccc3cnccc23)CC1,13.2%,nt,nt
CC(c1ncncc1F)C(O)(Cn1cncn1)c1ccc(F)cc1F (stereo not given),4.0%[57.5 µM],nt,nt
CC(=O)N1CCCC1c1nc2ccccc2n1Cc1c(F)cccc1Cl (stereo not given),89.1µM*,-10.8%,-11.9%
O=C(c1cc2ccc3cccnc3c2[nH]1)N1CCN(c2cccc(C(F)(F)F)c2)CC1,4.6%,1.4%,0.8%
Cn1c(=O)c(=O)n(C)c2cc(S(=O)(=O)N3CCCC3C(=O)Nc3ccc(F)cc3)ccc21 (stereo not given),-3.1%,-11.3%,-3.8%
CN(C)c1ccc(C(=C2C=CC(=[N+](C)C)C=C2)c2ccc(N(C)C)cc2)cc1,20µM*,?,-79.3%
CN(C)CCOc1ccc(-c2nc(-c3ccc4c(c3)CCC4=NO)c(-c3ccncc3)[nH]2)cc1,?,7.4%,-6.1%
Cc1cc(C)c(S(=O)(=O)Nc2cc(-c3cn4ccccc4n3)ccc2C)cc1C,1.6%,?,-17.4%
N#Cc1ccc(NS(=O)(=O)c2ccc(NC(=O)Cc3ccc(F)c(Cl)c3)cc2)cc1,9.1%,nt,nt
Cc1ccc(OCCn2c(CCNCC3CCCCC3)nc3ccccc32)cc1,-9.2%[57.5 µM],nt,nt
O=C(CCCc1ccc2cccnc2n1)NCc1cc(-c2ccc(F)c(C(F)(F)F)c2)no1,-9.5%[57.5 µM],nt,nt
CN(C)c1ccc2cc(C(=O)N[C@@H](CCCN=C(N)CCl)C(=O)NCc3ccccc3)ccc2c1,5.62µM*,-9.6%,-9.2%
COc1cccc2c1Oc1nc(-c3ccccc3)nc(SCC(=O)Nc3ccccc3)c1C2,1.1%,-10.3%,-23.3%
CSc1ccccc1-c1ccc(Nc2nc(-c3ccncc3)nc3ccccc23)cc1F,-0.9%[57.5 µM],nt,nt
COc1ccc([C@H]2OC[C@H]3[C@@H]2CO[C@@H]3c2ccc(O[C@@H]3O[C@H](CO)C(O)[C@H](O)[C@H]3O)c(OC)c2)cc1OC (stereo not given in full),23.0%[29.8 µM],nt,nt
Cc1ccc(N(CC2=NCCN2)c2cccc(O)c2)cc1,89.1µM*!,3.7%,-13.8%
CC1(CO)CC(O)[C@]2(C(=O)O)CCC34CC3(C=CC3[C@]5(C)C(CC[C@]34C)C(C)(CO)[C@@H](O)[C@H](O)[C@@H]5O)C2C1 (stereo not given in full),-15.4%[29.8 µM],nt,nt
CCOC(=O)C1=C(C)NC(C)=C(C(=O)OC)C1c1cccc([N+](=O)[O-])c1 (stereo not given),-2.7%[57.5 µM],-13.5%,-22.6%
C[C@]12CCC3[C@@H](CC[C@H]4NC(=O)C=C[C@]34C)[C@@H]1CC[C@@H]2C(=O)Nc1cc(C(F)(F)F)ccc1C(F)(F)F (stereo not given in full),15.2%,nt,nt
O=C(CN(c1ccc(Cl)c(C(F)(F)F)c1)S(=O)(=O)c1ccccc1)Nc1cccnc1,-3.0%,-14.5%,-27.6%
CCc1ccc(CN2CCc3nc(Nc4ccc5c(c4)OCCO5)ncc3C2)cc1,89.1µM*,-38.2%,-16.6%
COc1cccc(CCC(=O)NCCc2nc3ccccc3n2CCOc2ccc(C)cc2)c1,6.9%,nt,nt
SMILES,NTMT1 inhibitor,HTT promoter inh,HTT-AS promoter
CC(C)(C)c1ccc(-n2cnc3cc(C(=O)N4CCCCC4)ccc32)cc1,21.0%,nt,nt
Fc1ccc(-n2ncc3c(NCCCn4ccnc4)ncnc32)cc1,4.8%,16.8%,2.82µM*
COCCNc1cc2c(cc1[S+](=O)([O-])Nc1ccc(C)c(C)c1)CCC(=O)N2,-1.8%,nt,nt
O=C(Nc1ccc(Br)cc1)C1CCCN1S(=O)(=O)c1ccc(F)cc1 (stereo not given),-20.0%,35.5µM*,-42.1%
CCN(CC)CCCC(C)Nc1c2ccc(Cl)cc2nc2ccc(OC)cc12 (stereo not given),44.7µM*!,9.0%,-1.8%
CN(C)CCCNc1nc(CN2CCN(C(c3ccc(Cl)cc3)c3ccc(Cl)cc3)CC2)nc2ccccc12,3.2%[57.5 µM],nt,nt
CS[C@H]1SC[C@@H]2C(=O)N(C)[C@H](C(C)C)C(=O)OC[C@H](NC(=O)c3cnc4ccccc4n3)C(=O)N[C@H](C)C(=O)N(C)[C@H]1C(=O)N(C)[C@H](C(C)C)C(=O)OC[C@H](NC(=O)c1cnc3ccccc3n1)C(=O)N[C@H](C)C(=O)N2C,-2.4%,nt,nt
CNC(=O)C1CCN(c2nc(-c3ccc(Br)cc3)cs2)CC1,-20.4%,nt,nt
COc1ccc2c(c1)CN(C(=O)CCN1CCC(Cc3ccccc3)CC1)CCS2,16.0%[29.8 µM],nt,nt
